Experiment [1] can be described thus: Identifying Small Molecule Inhibitors of Pancreatic Cancer Stem Cells (A278, Adherent) (AID 1259361).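 Note: viability read after 48 h compound exposure; nearly all actives have a fitted effect of over 35% in size.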 The method, boiled down:
(§1)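 Monolayer and spheroid cultures are compared. Spheroids form over 14 days in stem cell medium on hydrogel-coated low-attachment plates, then are exposed to compound for 48 h before CellTiter-Glo luminescence.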

Experiment [2] is described as follows: P-glycoprotein substrates identified in KB-8-5-11 adenocarcinoma cell line, qHTS therapeutic library screen (AID 1346987). Note: potency is the fitted concentration of half-maximal effect; nearly all actives have a fitted effect of over 65% in size. In a few lines: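 Steps: plate 500 KB-8-5-11 cells/well in DMEM + 10% FCS (colchicine removed); pin compounds in dose-response; incubate 72 h, 37 degree C, 5% CO2; add CellTiter-Glo, 5 min; read luminescence.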
On the technique in general: qHTS replaces the single test concentration by a dilution series.

Experiment [3] in a line: qHTS of pediatric cancer cell lines to identify multiple opportunities for drug repurposing: Primary screen for TC32 cells (AID 1347089). Note: nearly all actives have a fitted effect of over 60% in size. Note: potency is the fitted concentration of half-maximal effect. The method, boiled down:
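qHTS, TC32, 48 h drug treatment, CellTiter-Glo luminescence as a proxy for metabolically active cells; primary top concentration 46 µM (MIPE 11-pt, NPC 8-pt); confirmatory 11-pt.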

A short description of experiment [4]: qHTS of pediatric cancer cell lines to identify multiple opportunities for drug repurposing: Primary screen for DAOY cells (AID 1347090). Note: nearly all actives have a fitted effect of over 55% in size. Note: potency is the fitted concentration of half-maximal effect. The method, boiled down:
(§2)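 Viability measured as metabolically active cells via CellTiter-Glo luminescence following 48 hours of compound exposure, 11-point dilutions in confirmatory testing. 500-1,000 cells/well plated 5 hours before dosing; controls were DMSO and 2.3 µM bortezomib.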

Experiment [5] in a line: qHTS of pediatric cancer cell lines to identify multiple opportunities for drug repurposing: Primary screen for SJ-GBM2 cells (AID 1347091). Note: potency is the fitted concentration of half-maximal effect. In a few lines:
as §2

Experiment [6] in a line: qHTS of pediatric cancer cell lines to identify multiple opportunities for drug repurposing: Primary screen for A673 cells (AID 1347092). Note: nearly all actives have a fitted effect of over 45% in size. Note: potency is the fitted concentration of half-maximal effect. In a few lines: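 Luminescence from CellTiter-Glo, taken after 15 min at room temperature, served as the proxy for metabolically active cells following 48 h treatment. Both potency and efficacy were taken from curves fitted to the titration data.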

A short description of experiment [7]: qHTS of pediatric cancer cell lines to identify multiple opportunities for drug repurposing: Primary screen for NB-EBc1 cells (AID 1347095). Note: potency is the fitted concentration of half-maximal effect. In a few lines: (§3)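 Following a 5-hour attachment period, cells at 500-1,000/well received compounds and were cultured for 48 hours. CellTiter-Glo was added and luminescence read to estimate viable, metabolically active cells.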

Experiment [8] is described as follows: Identifying Small Molecule Inhibitors of Pancreatic Cancer Stem Cells (Panc1, Adherent) (AID 1259362). Note: potency is the fitted concentration of half-maximal effect. The note with it: Potency: viability. In a few lines: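 After a 4 h attachment period, compounds were pinned into wells and cultures held 48 h under standard incubator conditions. Viability was then measured as CellTiter-Glo luminescence following 10 min at room temperature.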

The nature of experiment [9]: NS1 protein of Zika virus - qHTS assay to identify small molecule inhibitors in human HEK 293 cells (AID 1347053). Note: nearly all actives have a fitted effect of over 55% in size. Note: potency is the fitted concentration of half-maximal effect. The method, boiled down:
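HEK 293; 20 h pre-culture, 37 C/5% CO2; cpd 1 h pre-infection; ZIKV MR766, MOI = 0.5, 24 h, 37 C; TR-FRET NS1 readout (two anti-NS1 Abs); norm. to no-virus vs infected.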

Experiment [10] can be described thus: qHTS of pediatric cancer cell lines to identify multiple opportunities for drug repurposing: Primary screen for SK-N-MC cells (AID 1347093). Note: potency is the fitted concentration of half-maximal effect. In a few lines:
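Metabolically active cells were quantified by ATP-dependent luminescence (CellTiter-Glo, 15 min at room temperature) following 48 h treatment. Cells had been plated at 500-1,000 per well and settled for 5 h beforehand.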

Experiment [11] is described as follows: qHTS of pediatric cancer cell lines to identify multiple opportunities for drug repurposing: Primary screen for BT-37 cells (AID 1347094). Note: potency is the fitted concentration of half-maximal effect. In a few lines:
as §3

Experiment [12] in a line: Identifying Small Molecule Inhibitors of Pancreatic Cancer Stem Cells (SN12C, Spheroid) (AID 1259360). The note with it: Potency: SN12C spheroid viability. In a few lines: as §1
Experiment [13] is described as follows: P-glycoprotein substrates identified in KB-3-1 adenocarcinoma cell line, qHTS therapeutic library screen (AID 1346986).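 Note: potency is the fitted concentration of half-maximal effect; potency is for cytotoxicity meaning loss of cell viability; nearly all actives have a fitted effect of over 60% in size.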 The method, boiled down:
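KB-3-1 parental and colchicine-selected P-gp-overexpressing KB-8-5-11 cells (colchicine omitted during assay), 500 cells/well, dosed in dose-response for 72 h at 37 °C; CellTiter-Glo luminescence. Cytotoxic: curve class -1.1 to -2.4, max response >50%, AC50 < 10 uM.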

This passage reports IC50 (viability decrease) and Potency results from PubChem BioAssay (NCATS).

Structures are written as SMILES. Where “and” joins values, the source holds several entries; their conditions need not be identical. Identical values can stand only once. Records with an inconclusive call do not appear. Calls of active or inactive are those of the source. Calls come from the whole dose curve; as a rule, active = well fitted curve in the direction sought with a large enough effect; inconclusive = small, poorly fitted or top-dose-only effect, or another doubt; inactive = no such curve, though single readings can be large; an effect the other way counts as inactive or inconclusive.

Consider `O=C(C=Cc1cccc(S(=O)(=O)Nc2ccccc2)c1)NO`, for which the IC50 (viability decrease) in experiment [1] was 4.69 µM (active). Besides, the Potency is 10.8 µM (active) in [2]; 9.54 µM (active) in [3]; 8.55 µM (active) in experiment [4]; 2.15 µM (active) in experiment [5]; 4.29 µM (active) in experiment [6]; 1.91 µM (active) in experiment [7].

In the case of `Nc1nccc(Oc2ccc(NC(=O)c3c[nH]cc(-c4ccc(F)cc4)c3=O)cc2F)c1Cl`, the IC50 (viability decrease) in experiment [1] was 23.5 µM (active). Besides, the Potency entry in [8] and in [9] was “inactive” throughout. The Potency in experiment [2] was 23.5 µM (active) and 16.4 µM (active); in [4], 14.8 µM (active); in experiment [6], 5.9 µM (active); in experiment [10] it was 2.35 µM (active); in experiment [7], 1.05 µM (active).

Turning to `Cc1ccc(C(N)=O)cc1Nc1nccc(-c2cn(C(C)C)c3cnccc23)n1`, the IC50 (viability decrease) in experiment [1] is 8.33 µM (active). Besides, the Potency in [2] is 20.6 µM (active); in [4], 11.8 µM (active); in experiment [6], 3.72 µM (active); in experiment [10], 5.9 µM (active); in experiment [11], 9.68 µM (active); in experiment [7], 4.18 µM (active).

Turning to `CCC[C@H](NC(=O)C(C#N)=Cc1cccc(Br)n1)c1ccccc1`, the IC50 (viability decrease) in experiment [1] was 26.4 µM (active). Moreover, the Potency in experiment [8] is 20.9 µM (active); in experiment [9], 14.8 µM (active); in experiment [4], 14.8 µM (active); in [5], 8.33 µM (active); in experiment [6], 9.35 µM (active); in [10], 18.7 µM (active). Moreover, the Potency in experiment [7] was 8.33 µM (active). Further, the Potency entry in experiment [3] is “inactive”.

In the case of `Cc1cn(-c2cc(NC(=O)c3ccc(C)c(Nc4nccc(-c5cccnc5)n4)c3)cc(C(F)(F)F)c2)cn1`, the Potency result in experiment [12], in experiment [3], in experiment [4], in [6], in [10] and in experiment [11] was “inactive” throughout. The Potency in experiment [5] is 18.7 µM (active); in experiment [7] it was 23.5 µM (active).

`CCN(CC)CCCCNc1ncc2cc(-c3cc(OC)cc(OC)c3)c(NC(=O)NC(C)(C)C)nc2n1`: the IC50 (viability decrease) in [1] is 5.26 µM (active). Also, the Potency entry in experiment [8], in [3] and in [4] was “inactive” each time. Besides, the Potency in experiment [13] was 23.1 µM (active); in experiment [5], 14.8 µM (active); in experiment [6] it was 18.7 µM (active); in experiment [10], 23.5 µM (active); in [11], 19.3 µM (active).

Consider `Nc1ccccc1NC(=O)c1ccc(CNc2nccc(-c3cccnc3)n2)cc1`, for which the IC50 (viability decrease) in experiment [1] is 1.18 µM (active). The Potency in experiment [2] was 2.96 µM (active) and 2.31 µM (active); in [3], 6.58 µM (active); in experiment [4], 7.43 µM (active); in experiment [6], 2.35 µM (active); in experiment [10], 0.187 µM (active); in experiment [11], 3.06 µM (active). Also, in experiment [7], the Potency is 0.743 µM (active). For the same compound, in experiment [9], the Potency result is “inactive”.

Consider `Cc1ccc(C(=O)Nc2cccc(C(F)(F)F)c2)cc1-c1ccc2nc(NCCN3CCOCC3)ncc2c1`, for which the IC50 (viability decrease) in experiment [1] is 2.64 µM (active). Besides, the Potency is 11.8 µM (active) in [8]; 8.2 µM (active) in experiment [13]; 18.6 µM (active) in experiment [3]; 14.8 µM (active) in experiment [4]; 6.62 µM (active) in experiment [5]; 4.69 µM (active) in [6]. In addition, the Potency in [7] was 3.72 µM (active).

Turning to `CN1CCN(c2cc(C(=O)Nc3ccc4c(c3)-c3c(c(C(N)=O)nn3-c3ccc(F)cc3)CC4)c(Cl)cn2)CC1`, the IC50 (viability decrease) in experiment [1] was 23.5 µM (active). Also, the Potency in [13] was 29.1 µM (active); in experiment [2], 23.5 µM (active); in experiment [9], 26.4 µM (active); in experiment [4], 11.8 µM (active); in experiment [6], 2.35 µM (active); in [11], 24.3 µM (active). For the same compound, in experiment [3], the Potency entry is “inactive”.
